Source: PubChem BioAssay AID1159580 (chemical genetic matrix, 2015)
Values joined by “and” are separate entries in the source; they are usually repeats but may differ in a detail not shown here. Identical values can stand only once. The campaign covered roughly 5,500 compounds. About 2,000 (36%) were called active. About 18% were inconclusive and are not listed. Rule as the data show it: active = normalized growth mostly below about 0.91 (no sharp cut-off); inconclusive = no clear call, values can overlap the other calls; inactive = mostly above about 0.92. Some of the results follow.

Assay: chemical genetic growth profiling, strain panel (AID 1159580);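 also: tested at 20 µM; growth read once vehicle control cultures reached saturation at 30 °C; 1 = growth at the plate median or of vehicle wells; lower values mean less growth of the strain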
Details: growth OD

Measured: normalized growth

NCCCC(=O)O
inactive: S. cerevisiae deletion strains, locus YAL013W, strain DEP1, stronger effect = lower value 1 and 0.982 | S. cerevisiae deletion strains, locus YAL040C, strain CLN3, stronger effect = lower value 0.965 | S. cerevisiae deletion strains, locus YBR021W, strain FUR4, stronger effect = lower value 1.01 | S. cerevisiae deletion strains, locus YBR229C, strain ROT2, stronger effect = lower value 1.01 | S. cerevisiae deletion strains, locus YCL029C, strain bik1, stronger effect = lower value 1.04 | S. cerevisiae deletion strains, locus YDL035C, strain GPR1, stronger effect = lower value 1.01 | S. cerevisiae deletion strains, locus YDL074C, strain BRE1, stronger effect = lower value 1.01 | S. cerevisiae deletion strains, locus YDL101C, strain DUN1, stronger effect = lower value 1.01 | S. cerevisiae deletion strains, locus YDL134C, strain PPH21, stronger effect = lower value 1.01 | S. cerevisiae deletion strains, locus YDL185W, strain tfp1, stronger effect = lower value 1.01 | S. cerevisiae deletion strains, locus YDL192W, strain arf1, stronger effect = lower value 1.02 | S. cerevisiae deletion strains, locus YDR101C, strain arx1, stronger effect = lower value 1.03 | S. cerevisiae deletion strains, locus YDR150W, strain NUM1, stronger effect = lower value 1.01 | S. cerevisiae deletion strains, locus YDR162C, strain NBP2, stronger effect = lower value 1 | S. cerevisiae deletion strains, locus YDR318W, strain mcm21, stronger effect = lower value 1.02 | S. cerevisiae deletion strains, locus YDR363W, strain ESC2, stronger effect = lower value 1.02 | S. cerevisiae deletion strains, locus YDR388W, stronger effect = lower value 1.02 | S. cerevisiae deletion strains, locus YDR502C, strain sam2, stronger effect = lower value 1.03 | S. cerevisiae deletion strains, locus YEL061C, strain CIN8, stronger effect = lower value 1 | S. cerevisiae deletion strains, locus YER002W, strain NOP16, stronger effect = lower value 0.993 | S. cerevisiae deletion strains, locus YER110C, stronger effect = lower value 1.04 | S. cerevisiae deletion strains, locus YER155C, strain BEM2, stronger effect = lower value 1.01 | S. cerevisiae deletion strains, locus YER167W, strain BCK2, stronger effect = lower value 1.01 | S. cerevisiae deletion strains, locus YGL078C, strain dbp3, stronger effect = lower value 1.03 | S. cerevisiae deletion strains, locus YGL086W, strain mad1, stronger effect = lower value 1.02 | S. cerevisiae deletion strains, locus YGL248W, strain PDE1, stronger effect = lower value 1.01 | S. cerevisiae deletion strains, locus YGR078C, strain PAC10, stronger effect = lower value 1.01 | S. cerevisiae deletion strains, locus YGR135W, strain pre9, stronger effect = lower value 1.04 | S. cerevisiae deletion strains, locus YGR229C, strain SMI1, stronger effect = lower value 1.03 and 0.998 | S. cerevisiae deletion strains, locus YGR252W, strain gcn5, stronger effect = lower value 1.07 | S. cerevisiae deletion strains, locus YHR030C, strain SLT2, stronger effect = lower value 1.01 | S. cerevisiae deletion strains, locus YHR079C, strain IRE1 (second series), stronger effect = lower value 1.02 | S. cerevisiae deletion strains, locus YHR079C, strain IRE1, stronger effect = lower value 0.994 | S. cerevisiae deletion strains, locus YHR094C, strain hxt1, stronger effect = lower value 1.02 | S. cerevisiae deletion strains, locus YHR129C, strain ARP1, stronger effect = lower value 1 | S. cerevisiae deletion strains, locus YHR200W, strain rpn10, stronger effect = lower value 1.02 | S. cerevisiae deletion strains, locus YIL066C, strain RNR3, stronger effect = lower value 1.01 | S. cerevisiae deletion strains, locus YIL073C, strain SPO22, stronger effect = lower value 1.06 | S. cerevisiae deletion strains, locus YIL125W, strain kgd1, stronger effect = lower value 1.02 | S. cerevisiae deletion strains, locus YIR030C, strain dcg1, stronger effect = lower value 1.04 | S. cerevisiae deletion strains, locus YJL095W, strain BCK1, stronger effect = lower value 1.01 and 0.999 | S. cerevisiae deletion strains, locus YJL134W, strain LCB3, stronger effect = lower value 1.01 | S. cerevisiae deletion strains, locus YJL168C, strain set2, stronger effect = lower value 1.03 | S. cerevisiae deletion strains, locus YJL187C, strain SWE1 (second series), stronger effect = lower value 1.01 | S. cerevisiae deletion strains, locus YJR043C, strain POL32, stronger effect = lower value 1 | S. cerevisiae deletion strains, locus YJR066W, strain TOR1, stronger effect = lower value 0.949 | S. cerevisiae deletion strains, locus YJR075W, strain HOC1, stronger effect = lower value 1.01 | S. cerevisiae deletion strains, locus YKL009W, strain mrt4, stronger effect = lower value 0.999 | S. cerevisiae deletion strains, locus YKL068W, stronger effect = lower value 1.01 | S. cerevisiae deletion strains, locus YKL085W, strain MDH1 (second series), stronger effect = lower value 1 | S. cerevisiae deletion strains, locus YKL085W, strain MDH1, stronger effect = lower value 1 | S. cerevisiae deletion strains, locus YKL190W, strain CNB1, stronger effect = lower value 1 | S. cerevisiae deletion strains, locus YKR001C, strain vps1, stronger effect = lower value 1.03 | S. cerevisiae deletion strains, locus YLR039C, strain RIC1, stronger effect = lower value 0.999 | S. cerevisiae deletion strains, locus YLR058C, strain SHM2, stronger effect = lower value 1.01 | S. cerevisiae deletion strains, locus YLR102C, strain apc9, stronger effect = lower value 1.03 | S. cerevisiae deletion strains, locus YLR113W, strain HOG1, stronger effect = lower value 0.996 | S. cerevisiae deletion strains, locus YLR262C, strain YPT6, stronger effect = lower value 1 | S. cerevisiae deletion strains, locus YLR268W, strain sec22, stronger effect = lower value 1.03 | S. cerevisiae deletion strains, locus YLR330W, strain CHS5, stronger effect = lower value 1 | S. cerevisiae deletion strains, locus YLR342W, strain FKS1 (second series), stronger effect = lower value 0.994 | S. cerevisiae deletion strains, locus YLR371W, strain rom2, stronger effect = lower value 1.03 | S. cerevisiae deletion strains, locus YLR418C, strain cdc73, stronger effect = lower value 1.08 | S. cerevisiae deletion strains, locus YML016C, strain PPZ1, stronger effect = lower value 1.01 | S. cerevisiae deletion strains, locus YML032C, strain rad52, stronger effect = lower value 1.04 | S. cerevisiae deletion strains, locus YML124C, strain tub3, stronger effect = lower value 1.03 | S. cerevisiae deletion strains, locus YMR078C, strain ctf18, stronger effect = lower value 1.03 | S. cerevisiae deletion strains, locus YMR223W, strain ubp8, stronger effect = lower value 1.02 | S. cerevisiae deletion strains, locus YMR263W, strain SAP30, stronger effect = lower value 1.01 | S. cerevisiae deletion strains, locus YMR307W, strain GAS1, stronger effect = lower value 1.02 | S. cerevisiae deletion strains, locus YNL067W, strain RPL9B, stronger effect = lower value 1.01 | S. cerevisiae deletion strains, locus YNL128W, strain TEP1, stronger effect = lower value 1.02 and 0.979 | S. cerevisiae deletion strains, locus YNL153C, strain GIM3, stronger effect = lower value 1.01 | S. cerevisiae deletion strains, locus YNL175C, strain NOP13, stronger effect = lower value 0.995 | S. cerevisiae deletion strains, locus YNL183C, strain NPR1, stronger effect = lower value 0.918 | S. cerevisiae deletion strains, locus YNL197C, strain WHI3, stronger effect = lower value 0.975 | S. cerevisiae deletion strains, locus YNL224C, strain SQS1, stronger effect = lower value 1.02 | S. cerevisiae deletion strains, locus YNL233W, strain BNI4, stronger effect = lower value 1 | S. cerevisiae deletion strains, locus YNL250W, strain rad50, stronger effect = lower value 1.03 | S. cerevisiae deletion strains, locus YNL271C, strain bni1, stronger effect = lower value 1.03 | S. cerevisiae deletion strains, locus YNL298W, strain CLA4, stronger effect = lower value 1.05 | S. cerevisiae deletion strains, locus YNL307C, strain MCK1, stronger effect = lower value 1.03 | S. cerevisiae deletion strains, locus YNL322C, strain KRE1, stronger effect = lower value 1.01 and 0.99 | S. cerevisiae deletion strains, locus YNR052C, strain pop2, stronger effect = lower value 1.02 | S. cerevisiae deletion strains, locus YOL006C, strain TOP1, stronger effect = lower value 1.03 | S. cerevisiae deletion strains, locus YOL012C, strain htz1 1.29 | S. cerevisiae deletion strains, locus YOL147C, strain pex11, stronger effect = lower value 1.04 | S. cerevisiae deletion strains, locus YOR061W, strain CKA2, stronger effect = lower value 1.01 | S. cerevisiae deletion strains, locus YOR069W, strain VPS5, stronger effect = lower value 1 | S. cerevisiae deletion strains, locus YOR083W, strain WHI5 (second series), stronger effect = lower value 0.99 | S. cerevisiae deletion strains, locus YOR136W, strain idh2, stronger effect = lower value 1.02 | S. cerevisiae deletion strains, locus YOR144C, strain elg1, stronger effect = lower value 1.03 | S. cerevisiae deletion strains, locus YOR184W, strain ser1, stronger effect = lower value 1.03 | S. cerevisiae deletion strains, locus YOR231W, strain MKK1, stronger effect = lower value 1 | S. cerevisiae deletion strains, locus YOR316C, strain cot1, stronger effect = lower value 1.03 | S. cerevisiae deletion strains, locus YPL055C, strain LGE1, stronger effect = lower value 1.03 | S. cerevisiae deletion strains, locus YPL241C, strain CIN2, stronger effect = lower value 0.999 | S. cerevisiae deletion strains, locus YPL256C, strain CLN2, stronger effect = lower value 0.985 | S. cerevisiae deletion strains, locus YPR119W, strain clb2, stronger effect = lower value 1.02 | S. cerevisiae deletion strains, locus YPR141C, strain kar3, stronger effect = lower value 1.02 | S. cerevisiae deletion strains, locus YPR163C, strain tif3, stronger effect = lower value 1.04 | S. cerevisiae deletion strains, locus YPR167C, strain met16, stronger effect = lower value 1.02 | S. cerevisiae deletion strains, strain wtn01, stronger effect = lower value 1.03 | S. cerevisiae strains, strain wild type, stronger effect = lower value 1.01
